Assay results taken from PubChem BioAssay AID372 (MTDP, 2006).
Among all 100,000 compounds or so, about 770 (0.77%) were called active. What follows is part of a selection rich in actives, with near analogues and random picks from the rest. A number with no mark means an inactive call. Cut-off read from the data, not from the text of the source: active = inhibition above about 50%; inactive = the rest.

Each molecule was assayed against Gag-Pol polyprotein (Human immunodeficiency virus type 1 group M subtype B (isolate HXB2)) (UniProt P04585) (assay: RNase H inhibition, HIV 1 Gag Pol polyprotein, FRET biochemical assay, screening (AID 372)). Conditions: HIV-1 RT RNase H, FRET RNA/DNA substrate fluorescence; at 10 µM; active compounds read high.
`CCOC(=O)C1CCCN(C(=O)c2cc(C(=O)OC)cc([N+](=O)[O-])c2)C1` (stereo unspecified) showed an inhibition of 16%. With `CC(=O)N1c2ccccc2C(C)=CC1(C)C` the inhibition was 3%. `O=C1S/C(=C/c2ccc(Br)cc2)C(=O)N1c1ccccc1` gave an inhibition of 0%. `N=C1S/C(=C\c2ccc(N3CCOCC3)cc2)C(=O)N1c1ccc(Br)cc1` was tested, and the inhibition was 53% (active). For `COc1ccc(-c2nc3cc(NC(=S)NC(=O)c4ccccc4Cl)ccc3o2)cc1Cl`, the inhibition was 45%. `CCOc1ccc(C2=NNC(=O)CC2)cc1` showed an inhibition of 10%. For `Cc1cccc(N2C(=O)NC(=O)/C(=C/c3cccn3-c3ccc([N+](=O)[O-])cc3)C2=O)c1`, the inhibition was 54% (active). `CCN(CC)CCOc1c(C)cc(Cl)cc1Cl` showed an inhibition of 0%. `CN1C(=O)/C(=C\c2cccc(OCc3ccc(Cl)cc3Cl)c2)SC1=S` gave an inhibition of 11%. With `Cc1oc2c(O)c(O)ccc2c(=O)c1-c1ccccc1Cl` the inhibition was 52% (active). For `COc1ccc(-c2csc(/C(C#N)=C\Nc3cc(OC)c(Cl)cc3OC)n2)cc1`, the inhibition was 52% (active). Molecule `COc1ccc(Nc2nc(-c3cc4cc(OC)ccc4oc3=O)cs2)cc1` has an inhibition of 13%. For `O=C1C(Cl)=C(Cl)C(=O)N1c1cccc(C(F)(F)F)c1`, the inhibition was 6%. In the case of `O=C(Nc1ccc(Cl)cc1Cl)c1ccccc1Cl`, the inhibition is reported as 3%. `O=C1NC(=O)N(Cc2ccco2)C(=O)/C1=C\C=C\c1ccccc1` was tested, and the inhibition was 52% (active). For `Cc1ccc(N2C(=O)CC(Cc3ccc(Cl)cc3)C2=O)cc1C` (stereo unspecified), the inhibition was 5%. `Cc1ccc2cccc(OS(=O)(=O)c3ccc(Cl)c(C)c3Cl)c2n1` was tested, and the inhibition was 52% (active). Work on `Cc1ccc(C(=O)Nc2ccc(-c3nc4cc(Cl)cc(Cl)c4o3)cc2)cc1` yielded an inhibition of 11%. With `Cc1ccc(NCCCC(=O)N/N=C/c2cccs2)cc1` the inhibition was 12%. In the case of `CS(=O)(=O)N(CC(=O)NCCSc1ccc(Cl)cc1)c1ccc(Br)cc1`, the inhibition is reported as 8%. `Cc1ccc(N2C(=O)NC(=O)/C(=C/c3ccc(-c4ccc(Cl)cc4Cl)o3)C2=O)cc1` showed an inhibition of 36%. With `COc1ccc(-n2nc3cc(C)c(N)cc3n2)cc1` the inhibition was 22%. For `O=C1C=CC(=NS(=O)(=O)c2ccccc2)C=C1`, the inhibition was 56% (active). In the case of `O=C(Nc1ccc2c(c1)C(=O)c1ccccc1C2=O)c1cccc(Cl)c1`, the inhibition is reported as 60% (active). Molecule `CCc1ccc2oc(-c3ccc(NC(=S)NC(=O)c4ccc(OC)c([N+](=O)[O-])c4)cc3)nc2c1` has an inhibition of 19%. `COc1ccccc1CC(=O)Nc1cccc(F)c1` gave an inhibition of 0%. With `Cc1ccc2nc(-c3ccc(NC(=O)/C=C/c4ccc(Cl)cc4)cc3)oc2c1` the inhibition was 48%. `Brc1ccc(/C=N/Nc2ncnc3c2cnn3-c2ccccc2)cc1` was tested, and the inhibition was 6%. In the case of `COc1ccc(OCCOc2ccc(Br)cc2/C=C2\SC(=S)NC2=O)cc1`, the inhibition is reported as 34%. Molecule `Fc1ccc(Br)cc1SCCc1ccccn1` has an inhibition of 0%. `CCOC(=O)c1c(NC(=O)CSc2nccn2C)sc2c1CCCC2` showed an inhibition of 0%. `COc1ccc(C(=O)NC(=S)Nc2ccc3oc(-c4ccccc4C)nc3c2)cc1Cl` was tested, and the inhibition was 25%. In the case of `COc1ccc(/C=C2/SC(=S)NC2=O)cc1I`, the inhibition is reported as 39%. `CCOP(=O)(CN1CCN(CP(=O)(OCC)OCC)CC1)OCC` gave an inhibition of 2%. Molecule `O=C(NC(=S)Nc1nc(-c2cccc([N+](=O)[O-])c2)cs1)c1ccc(Cl)cc1` has an inhibition of 35%. In the case of `CC(=O)C1=C(c2ccccc2)S/C(=C2/C(=S)C(C)(C)N(C(C)=O)c3ccc(C)cc32)S1`, the inhibition is reported as 50% (active). With `O=C(Nc1nccs1)c1ccc(N2C(=O)c3cccc([N+](=O)[O-])c3C2=O)cc1` the inhibition was 56% (active). Molecule `COc1ccc(OC)c(NC(=O)c2ccc(N(C)S(=O)(=O)c3ccccc3)cc2)c1` has an inhibition of 13%. With `O=[N+]([O-])c1ccc(Cl)c(S(=O)(=O)Nc2ccccn2)c1` the inhibition was 0%. `COc1ccc2ccccc2c1/C=C1\C(=O)NC(=O)N(Cc2ccccc2)C1=O` gave an inhibition of 40%. In the case of `CCOc1ccc(C(=O)Nc2ccc(NC(=O)c3ccccc3)cc2)cc1[N+](=O)[O-]`, the inhibition is reported as 56% (active). With `O=C(N/N=C/c1ccncc1)c1cccc(I)c1` the inhibition was 0%. `Cc1cccnc1NS(=O)(=O)c1cc(Cl)ccc1Cl` was tested, and the inhibition was 10%. `COc1cc(C2/C(=C(\O)c3ccc(C)cc3)C(=O)C(=O)N2CCCC(=O)O)ccc1O` (stereo unspecified) gave an inhibition of 0%. `COc1cc(NC(=O)C(F)(F)F)c(Cl)cc1NC(=O)c1ccccc1` gave an inhibition of 0%. For `CCOc1cc(C(=S)N2CCCCC2)ccc1O`, the inhibition was 8%. Work on `O=C(NC(=S)Nc1cccc(-c2nc3cc(Cl)cc(Cl)c3o2)c1)c1ccccc1Cl` yielded an inhibition of 19%. `CCOc1ccc(/C=C2\SC(=S)N(CCC(=O)Nc3cccnc3)C2=O)cc1` showed an inhibition of 22%. For `COc1ccc(-c2nc3cc(NC(=O)c4ccc(C)c([N+](=O)[O-])c4)ccc3o2)cc1`, the inhibition was 61% (active). `Cc1ccc(N=Cc2ccco2)c(C)c1` showed an inhibition of 29%. For `CCOc1ccc(NC(=O)c2c(NC(=O)C(C)(C)C)sc3c2CCCC3)cc1`, the inhibition was 13%. `O=C(/C=C/c1ccccc1)Nc1ccc(-c2nnc(-c3ccco3)o2)cc1` gave an inhibition of 0%. `O=C(O)c1ccc(-c2ccc(/C=N/N3C(=O)C4C5C=CC(CC5)C4C3=O)o2)cc1` (stereo unspecified) showed an inhibition of 2%. With `O=C(O)CCC(=O)N1N=C(c2c(-c3ccccc3)c3cc(Cl)ccc3[nH]c2=O)CC1c1ccc([N+](=O)[O-])cc1` (stereo unspecified) the inhibition was 18%. With `Cc1sc(NC(=O)c2ccc(-c3ccccc3)cc2)c(C(N)=O)c1C` the inhibition was 13%. In the case of `COc1ccc(C)cc1NC(=O)C(=O)NCc1ccccc1`, the inhibition is reported as 59% (active). `CCOC(=O)c1c(NC(=O)c2cc(-c3ccc(OC)cc3)nc3ccccc23)sc2c1CCCCC2` gave an inhibition of 5%. `CCOC(=O)c1ccc(NC(=O)Cc2ccc(Br)cc2)cc1` gave an inhibition of 3%. For `CCOc1cc(C=C2C(=O)NC(=O)NC2=O)ccc1OC(=O)c1cccc2ccccc12`, the inhibition was 56% (active). `COc1ccc(OC)c(NC(=O)c2ccc(Cl)cc2)c1` was tested, and the inhibition was 8%. Molecule `COc1cc(/C=N\Nc2nnc3c(n2)[nH]c2c(C)cccc23)ccc1O` has an inhibition of 11%. `O=C(Nc1ccc(I)cc1)c1ccc([N+](=O)[O-])o1` was tested, and the inhibition was 0%. In the case of `COc1cccc(-c2nc3cc(NC(=O)/C=C\c4ccccc4)ccc3o2)c1`, the inhibition is reported as 62% (active). `CCOc1c(Br)cc(/C=C2N=C(/C=C/c3ccccc3)OC/2=O)cc1OC` was tested, and the inhibition was 9%. Work on `COc1cc(-c2nc3sc4c(c3c(=O)[nH]2)CCCC4)ccc1OCC(=O)O` yielded an inhibition of 5%. In the case of `Cc1ccc(-c2nc3ccccc3o2)cc1NC(=O)COc1ccc(Cl)cc1`, the inhibition is reported as 9%.
